We go through 40 molecules from PubChem BioAssay (NCI).

Values joined by “and” are separate entries in the source; they are usually repeats but may differ in a detail not shown here. Equal values may be shown once. Compounds without any hit were thinned out: in the full panel of roughly 83,000, 20% have a hit.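 Growth was measured after 48 h exposure to one concentration of compound in 96-well plates. Values under 10 count as active.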 A number with no mark means an inactive call. Active and inactive are the calls of the source.

The assay deals with MDA-MB-468 breast. Briefly: NCI-60 one-dose screen, 48 h (100 = growth as untreated, 0 = no growth, -100 = all killed). Particulars: 10 µM unless noted.
Turning to `O=C1NC(=O)C(Cc2ccccc2)(Cc2ccccc2)N1`, the growth was 104%.

On to `NC1=Nc2ccccc2N(O)N1`, for which the growth was 102%.

With `COc1cccc2ccc(CC(O)(c3ccccc3)c3ccccc3)nc12`, the growth is 46.7%.

For the molecule `Cc1ccc2nc(-[n+]3cc4ccccc4cc3C)ccc2c1`, the growth is -14.5% (active).

Take `CCCCCCCCc1ccc(OCCOCC[N+](C)(C)CC)cc1` (tested in a mixture with another compound): the growth is -11.3% (active).

`O=C(/C=C/c1cccs1)Nc1ncc(Cc2ccccc2F)s1`: the growth is -13.8% (active).

`O=C1/C(=C/c2cccc([N+](=O)[O-])c2)COc2ccc(O)cc21`: the growth was 36.9%.

On to `COc1ccc(CSc2nnc(SCC(=O)Nc3ccc(Cl)cc3)s2)cc1`, for which the growth is 91.1%.

Turning to `c1n[nH]cc1-c1nc2ccc3[nH]ncc3c2c2c1CCCC2`, the growth was 15.2%.

`O=C(Nc1cc(Nc2ncccc2-c2ncnc3nc[nH]c23)ccc1F)c1cc(C(F)(F)F)cc(C(F)(F)F)c1`: the growth was -24.9% (active).

`N=C(N)c1ccc(S(N)(=O)=O)cc1`: the growth is 96.8%.

For `CC(C)(C)CC(C)(C)Nc1c(-c2ccc3c(c2)OCO3)nc2cnccn12`, the growth was 95.2%.

Consider `c1ccc(-c2oc3ccccc3c2-c2ccccc2)cc1`, for which the growth was 97.9%.

Take `COc1ccc(C2C(c3ccccc3)C(=O)N2c2cc(OC)c(OC)c(OC)c2)cc1I` (stereo not given): the growth is 15.7%.

On to `CCS(=O)(=O)OCCCl`, for which the growth is 94.9%.

For `O=C1OC(c2ccc(-c3ccccc3)cc2)=C/C1=C/c1c(Cl)cccc1Cl`, the growth was 90.8%.

`CN(C)CCCOc1c(Br)cc(/C=C/C(=O)N(C)CCc2cc(Br)c(OCCCN(C)C)c(Br)c2)cc1Br`: the growth was 91.4%.

Consider `c1ccc(-c2cc3cc4ccccc4cn3c2)cc1`, for which the growth was 79.8%.

Turning to `Cc1ccc2cccc(OC(=O)Nc3cccc(C(F)(F)F)c3)c2n1`, the growth is 75.4%.

`COc1ccc(C(=O)/C=C/c2cn(-c3ccccc3)nc2-c2cccc(Nc3ccnc4cc(Cl)ccc34)c2)cc1`: the growth was 75.7%.

With `COc1ccc(-c2n/c(=C\c3c(O)[nH]c4ccccc34)cc3c2=Nc2ccccc2-3)cc1`, the growth was -48% (active).

Regarding `CN1CCN(CCCCCC(=O)Nc2nc(-c3cccc(NS(=O)(=O)c4cccc5c(N(C)C)cccc45)c3)cs2)CC1`, the growth was 74%.

On to `Cc1[nH]n(C(=O)c2ccncc2)c(=O)c1N=Nc1ccc(O)c(C(=O)O)c1`, for which the growth is 105%.

Take `CC1=C(O)C(=O)CC1`: the growth was 104%.

For the molecule `CN1CCc2c(c3ccccc3c3ccccc23)C1`, the growth is 30.7%.

In the case of `CC/C=C\C[C@H]1C/C=C2/C(=O)C(Cl)=C[C@@H]2C/C=C\CCCC(=O)O1`, the growth was -69.2% (active).

As to `CCCC1C(C(=O)OCC)=C(N)Oc2cc(O)ccc21` (stereo not given), the growth is 110%.

Take `Nc1ccc(Cl)cn1`: the growth is 102%.

As to `O=C(NNc1nccc(Nc2ccc(S(=O)(=O)Nc3ccncc3)cc2)n1)c1ccccc1`, the growth is 116%.

For the molecule `COc1ccc(/C=C(/C(=O)N2CCN(Cc3ccccc3)CC2)c2cc(OC)c(OC)c(OC)c2)cc1O`, the growth was 20.4%.

Turning to `CCn1c(=O)c(C(=O)NCCCO)c(O)c2ccccc21`, the growth was 112%.

`COc1cc2c(Nc3ccc(NC(=O)Nc4ccc(Cl)c(C(F)(F)F)c4)c(Cl)c3)ncnc2cc1OCCCN1CCN(C)CC1`: the growth is -70.1% (active).

Consider `CCCCCc1cc[n+](CC(=O)c2ccccc2)cc1`, for which the growth is 86.9% and 76%.

For `C=CCNc1nc(O)c(/C=C2\C=Nc3ncccc32)s1`, the growth is 1.02% (active).

As for `Cc1ccc(N(CC(=O)Nc2ccc(S(=O)(=O)NC3CCN(C)CC3)cc2)S(=O)(=O)c2ccc(Cl)cc2)cc1`, the growth is 50.3%.

Take `CC/C(=C(\c1ccc(OCCN2CCCCCCC2)cc1)c1ccc(OC(=O)C2CCCCC2)cc1)c1ccc(Cl)cc1`: the growth was 114%.

On to `COc1ccc(/C=C/C(=O)c2cc(O)ccc2O)cc1`, for which the growth was 71.2%.

With `CN(CCCCCl)P(=O)(OCc1ccc([N+](=O)[O-])o1)C(F)(F)C[C@H](NC(=O)CNC(=O)c1ccc(N=[N+]=[N-])cc1)C(=O)NCCc1ccc(O)cc1` (stereo not given in full), the growth is 12.5%.

For `COC(=O)c1ccc2c(c1)Oc1ccc(Cl)cc1-c1cc(C)nn1-2`, the growth is 87%.

On to `N#Cc1cccc(NC(=O)c2oc3ccccc3c2-c2cnn(-c3ccccc3)c2)c1`, for which the growth is 66.6% [50 µM].
